PI5P4Ka inh: inhibitors of human PI5P4K alpha; max response, %; PI5P4Kalpha enzyme, ADP-Glo luminescence, 60 min; active compounds read low; 330,000 compounds, 1.2% hits; active means max response of -50% or lower; inconclusive means between -30% and -50%; inactive means -30% or higher; further: value at the top dose of about 77 µM; on the % scale 0 is the no-effect control and ±100 the full control effect
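Compounds were pin-transferred onto PI5P4Kalpha and substrate in HEPES pH 7.4 buffer with EGTA, CHAPS and 5% DMSO. ATP (5 microM final) started the reaction, which ran 60 minutes at room temperature before ADP-Glo detection.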
Pol eta inh: inhibitors of human DNA polymerase eta. AID 588591. recombinant Pol eta, fluorescent DNA replication assay. Potency, µM (doses to about 114 µM), for inactives: at the top dose activity change, negative = inhibition, usual class: inhibitors. Q9Y253. 390,000 compounds, 1.2% hits; further: potency means the concentration at half of the fitted maximal effect; on the % scale 0 is the no-effect control and ±100 the full control effect
Target sequence (Q9Y253 whole entry, looked up): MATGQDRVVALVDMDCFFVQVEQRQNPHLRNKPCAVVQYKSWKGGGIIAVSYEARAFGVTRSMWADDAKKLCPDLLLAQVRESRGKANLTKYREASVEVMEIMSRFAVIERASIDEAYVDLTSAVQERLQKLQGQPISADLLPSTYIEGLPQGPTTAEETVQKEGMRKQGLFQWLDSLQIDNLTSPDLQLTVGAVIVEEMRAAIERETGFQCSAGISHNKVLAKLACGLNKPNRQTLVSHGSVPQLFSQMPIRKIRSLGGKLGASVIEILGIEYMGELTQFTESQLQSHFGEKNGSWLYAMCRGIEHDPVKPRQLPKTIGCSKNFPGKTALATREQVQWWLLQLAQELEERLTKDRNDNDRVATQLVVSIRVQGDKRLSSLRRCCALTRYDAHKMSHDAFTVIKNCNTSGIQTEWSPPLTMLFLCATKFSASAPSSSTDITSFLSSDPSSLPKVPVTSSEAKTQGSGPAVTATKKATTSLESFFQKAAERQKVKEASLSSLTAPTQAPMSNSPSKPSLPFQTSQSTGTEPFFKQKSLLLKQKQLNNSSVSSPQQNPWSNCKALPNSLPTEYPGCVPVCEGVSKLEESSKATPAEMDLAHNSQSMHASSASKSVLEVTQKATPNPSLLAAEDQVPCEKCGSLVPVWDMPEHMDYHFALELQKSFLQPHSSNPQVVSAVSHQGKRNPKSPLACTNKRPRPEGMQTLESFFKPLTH
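Fluorescent replication assay: 50 nM final substrate added after a 15 min room-temperature compound preincubation with 10 nM enzyme. Signal taken at 0 min and again at 10 min.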
PI4K2A inh: PI4K2A (human) kinase inhibition; Q9BTU6; purified PI4K2A, ADP-Glo luminescence, 1 h; active compounds read low; activity change, negative = inhibition, % at 76.9 µM; 420,000 compounds, 0.13% hits; AID 1346378; in the data active means activity change below about -50%; inconclusive means mostly about -30% to -49%;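 further: -100% = wells without enzyme as full effect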
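In this quantitative HTS, ADP production by PI4K2A was quantified luminescently after 1 h at ambient temperature; 100 microM adenosine served as plate-quality control.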
POLB inh: inhibitors of human DNA polymerase beta; P06746; Pol beta primer extension/strand displacement, fluorescence kinetic; Potency, µM (series often up to 114 µM), for inactives: top-dose activity change, negative = inhibition, usual class: inhibitors; 340,000 compounds, 1.3% hits; AID 485314; further: potency means the concentration at half of the fitted maximal effect; on the % scale 0 is the no-effect control and ±100 the full control effect
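Kinetic readout of DNA synthesis with strand displacement by Pol beta. Compound and 10 nM enzyme sit 15 min at room temperature; 50 nM substrate starts the reaction, read immediately and at 10 min.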
POLI inh: DNA polymerase iota (human) inhibition. Q9UNA4. Pol iota fluorescent replication assay, 10 min. Potency, µM (doses to about 115 µM), for inactives: at the top dose activity, negative = inhibition, actives largely listed as inhibitors. 390,000 compounds, 1% hits; further: potency means the concentration at half of the fitted maximal effect
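Fluorescent replication assay read twice, at 0 min and 10 min after adding 50 nM (final) substrate. Enzyme (10 nM) and compounds were first incubated 15 min at room temperature; enzyme-free buffer wells were negative controls.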
POLK inh: DNA polymerase kappa (human) inhibition; purified Pol kappa, fluorescent DNA synthesis assay, 10 min; Q9UBT6; Potency, µM (doses to about 107 µM), inactives show top-dose activity, negative = inhibition, hits mostly inhibitors; 400,000 compounds, 0.53% hits; further: potency means the concentration at half of the fitted maximal effect; on the % scale 0 is the no-effect control and ±100 the full control effect
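Here, compound and 10 nM enzyme are combined for 15 min at room temperature; adding 50 nM substrate (final) starts DNA synthesis, tracked by fluorescence at 0 and 10 min against buffer-only wells.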
TbPGK inh: blocks T. brucei phosphoglycerate kinase | shares compounds with POLK inh | TbPGK coupled GAPDH assay, Kinase-Glo luminescence | Potency, µM (titrated, usually from 57.5 µM), for inactives: top-dose activity change, negative = inhibition, most hits filed as inhibitors | 500 compounds, 79% hits | AID 686980; further: potency means the concentration at half of the fitted maximal effect; on the % scale 0 is the no-effect control and ±100 the full control effect; nearly all actives have a fitted effect of over 65% in size
Pol iota confirm: Inhibitors of human DNA polymerase iota, confirmation. 1,500 compounds, 77% hits. shares compounds with POLK inh. Potency, µM, usual class: inhibitors. AID 720496. Pol iota primer extension, TAMRA/BHQ fluorescence; further: potency means the concentration at half of the fitted maximal effect
The depositor's hits bear a star; ? = inconclusive; / = not tested or not shown; [ ] = another dose, or the depositor's remark. An excerpt weighted towards active compounds, which were near 2.8% of everything screened. Unless noted, the call rests on the fitted dose curve; in most records, active means well fitted curve in the direction sought with a large enough effect; inconclusive means small, poorly fitted or top-dose-only effect, or another doubt; inactive means no such curve, though single readings can be large; an effect the other way counts as inactive or inconclusive.

SMILES	PI5P4Ka inh	Pol eta inh	PI4K2A inh	POLB inh	POLI inh	POLK inh	TbPGK inh	others
Cc1csc(N=Nc2ccc(N(C)C)cc2)[n+]1[O-]	-56*	?	-79*	/	/	/	13µM*
Cc1ccccc1N=CC1=C(O)c2ccccc2C1=O	-27	-10%	?	9%	9%	-4%	10µM*
CCCCNc1cc(NC2CCCCC2)c2c3c(onc13)-c1ccccc1C2=O	/	71µM*	-20	?	?	-7%	/	Pol iota confirm=60*
CC1=NN2C(=N)/C(=C\c3ccc(SCc4ccccc4)o3)C(=O)N=C2S1	?	?	1	?	?	-14%	/
O=C(O)c1ccc(N/N=C/c2ccc3c(c2)OCO3)cc1	?	-12%	-67*	21%	23%	-8%	10µM*
CSCCC(NC(=O)c1ccccc1Cl)C(=O)N1CCCCCCC1 (stereo not drawn)	3	-15%	-2	/	26%	11%	/
CN(C)c1ccc(N=Nc2nc3ccccc3n2C)cc1	-59*	-15%	-70*	-27%	29%	-2%	4.6µM*
Cc1ccc(Cl)cc1NC(=O)Nc1cn(CC(C)C)c(=O)c2ccccc12	/	22µM*	-3	7%	?	-22%	3%
O=C(CNC(=O)c1ccc(S(=O)(=O)N2CCCCC2)cc1)N/N=C/c1ccco1	-7	-4%	5	3%	?	-9%	/	Pol iota confirm=12*
Cc1nc(NC(=O)CSc2ccc(-c3nc4ccccc4[nH]3)cn2)sc1C	2	-17%	-5	-11%	155%	-17%	/
CN(C)c1ccc(Nc2nc(N)c3ccccc3n2)cc1	?	-8%	?	-3%	6%	-28%	13µM*
CCc1noc(-c2ccc(NCc3ccccc3)c([N+](=O)[O-])c2)n1	/	-3%	0	-3%	-23%	-4%	/
CC1=C2NC(N)=[N+](Cc3ccccc3)CC2n2c(=O)n(-c3ccccc3)c(=O)n2C1 (stereo not drawn)	/	/	-7	/	/	/	/
O=C(O)c1ccc(/C=C2\SC(=S)N(Nc3ccccc3)C2=O)cc1	?	-2%	-9	-23%	?	?	/
Cc1ccccc1OCC(=O)NCC(=O)OCC(=O)c1ccc2c(c1)CCCC2	/	/	/	/	14%	-14%	/
O=C(c1ccc(=O)oc1)N1CCOCC1	-3	1.8µM*	-10	5µM*	?	50µM*	4.1µM*
Cc1cc(C)cc(-n2c(SCC(=O)NCc3ccc4c(c3)OCO4)nc3ccccc3c2=O)c1	-3	-21%	-1	-8%	-2%	-24%	/
O=[N+]([O-])c1ccc(Cl)c(S(=O)(=O)/N=C(/Nc2cccnc2)c2ccccc2)c1	-6	1%	0	/	105%	-14%	/
Oc1ccc(C[C@H]2CNCCN2CCc2cccc3ccccc23)cc1	2	-10%	-3	/	?	-14%	?
Cc1ccc(NC(=O)CS(=O)CC(=O)Nc2ccc(N3CCOCC3)cc2)cc1Cl (stereo not drawn)	-13	?	-5	25µM*	18µM*	?	/	Pol iota confirm=?
COc1ccc(NC(=O)Cn2nnc(C(=O)NCc3ccccc3)c2N)c(OC)c1	-7	10%	2	?	?	2%[60.1 µM]	/
COc1ccc(/C(C)=N/Nc2cccc(C(=O)O)c2)cc1OC	-13	?	-3	-24%	56%	-18%	/
COc1ccc(NC(=O)c2cc3c(=O)n(C)c4ccccc4c3s2)cc1OC	-3	?	-1	?	28%	-17%	/	Pol iota confirm=30*
O=C(NCCN1CCCC1)c1ccc(Cn2c(=S)[nH]c3cc4c(cc3c2=O)OCO4)cc1	/	?	-12	1%	?	-5%	/
COc1ccc(-c2nc3sc(CCNC(=O)C(=O)Nc4cccc(NC(C)=O)c4)c(C)n3n2)cc1	/	?	0	13µM*	4%	-1%[60.1 µM]	/	Pol iota confirm=?
SMILES	PI5P4Ka inh	Pol eta inh	PI4K2A inh	POLB inh	POLI inh	POLK inh	TbPGK inh	others
C/C(=N\NC(=O)c1ccccc1NC(=O)c1ccc(Cl)cc1)c1ccncc1	?	-17%	-6	4%	50%	-2%	6.5µM*
CC1=CC(=O)c2ccccc2C1=O	0	?	-5	-1%	?	9%	/
OC[C@@H]1CN(Cc2ccncc2)C[C@H](n2cnc3c(N4CCCC4)ncnc32)O1	-3	/	-2	/	/	/	/
CC1(C)CC(N=c2cc(-c3ccccc3)oc3ccc(Cl)cc23)CC(C)(C)N1	2	?	10	4µM*	?	?	/	Pol iota confirm=19*
O=Cc1ccc(-c2ccccc2C(=O)O)o1	13	4%	4	?	83%	-12%	/
O=C(Nc1ccncc1)c1ccc(Cl)c(S(=O)(=O)N2CCc3ccccc32)c1	-4	-2%	1	/	9%	-4%	/
Nc1nc(N2CCN(C(=O)c3ccco3)CC2)nc2ccc(Br)cc12	-30	-22%	5	-10%	0%	-1%	?
COC(=O)[C@]12C[C@H](CC(=O)NCc3cccc(C(F)(F)F)c3)C(=O)N(Cc3ccc(Cl)cc3Cl)C1=C[C@H](C1CCCC1)O[C@@H]2C	/	/	-4	/	/	/	/
COc1ccc2nc3cc(Cl)ccc3c(Nc3ccc(O)c(CN4CCN(C)CC4)c3)c2c1	?	?	-14	/	?	79µM*	/	Pol iota confirm=?
COc1ccc(-c2nc3ccc(NC(=O)COC(C)=O)cc3c(=O)n2Cc2ccccc2)cc1COc1ccc(NC(C)=O)cc1	/	/	/	/	?	-10%	/
Cc1cccc(C)c1NC(=O)CN(C)C(=O)c1cccc(-n2cccc2)c1	?	10µM*	-7	/	8.9µM*	?	/	Pol iota confirm=?
COc1ccc(C(=O)Nc2ccc(S(=O)(=O)N3CCc4ccccc43)cc2)cc1	-9	-6%	1	/	22%	-22%	/
N#Cc1ccc(CSc2nnc(NC(=O)c3ccc(=O)[nH]c3)s2)cc1	-6	?	-5	?	?	-40%	/
C=C(C)C(=O)Nc1ccc(OC(F)(F)C(F)F)c(NC(=O)C(=C)C)c1	7	18µM*	0	32µM*	4%	?	6.5µM*
N#CC(C#N)=C(N)/C(C#N)=C/c1cc(O)c(O)c(O)c1	-67*	?	-17	/	?	0.79µM*	/	Pol iota confirm=47*
CCCS(=O)(=O)c1nc(S(=O)(=O)c2ccc(C)cc2)c(NCC(C)C)s1	/	-11%	-1	23%	-9%	-2%	/
O=C1Nc2cc3c(cc2C1=O)sc1ccccc13	-17	45µM*	8	40µM*	32µM*	?	/	Pol iota confirm=?
O=C1c2ccccc2-c2nnc(-c3ccccc3)cc21	-11	-5%	?	26%	?	5%	12µM*
